Measured values: publication PMC4552634, “A New Set of Chemical Starting Points with Plasmodium falciparum Transmission-Blocking Potential for Antimalarial Drug Discovery” (PLoS ONE, 2015)
Screen size: about 13,000 compounds; about 3,200 (25%) showed an effect of 50% or more. The list shows a part of the results.

What follows are molecules tested on P. falciparum stage V gametocytes. Details: 48 h, 5 µM; inhibitor.
Set-up: BacTiter-Glo ATP luminescence viability of purified stage V gametocytes in 384-well plates, per cent inhibition versus DMSO
In the case of `Cc1cccc2nc(-c3ccc(-c4cccc(CN5CCCC5CN)c4)s3)[nH]c12.O=C(O)C(F)(F)F` (centres unmarked) [TCMDC-132997], the “% Inhibition” value was 41.54%. For `CC1CN(Cc2cccc(-c3ccc(-c4nc5ccccc5[nH]4)cc3)c2)CC(C)O1.O=C(O)C(F)(F)F` (centres unmarked) [TCMDC-133816], the “% Inhibition” value was -91.64%. For `CCC[C@@H]([C@@H](CC(C)C)C(=O)N[C@@H](CCCCNC(=O)OCc1ccccc1)C(=O)Nc1ncccn1)N(O)C=O` [TCMDC-137323], the “% Inhibition” value was 42.47%. With `O=C(CC(=O)C(F)(F)F)c1ccc2c(c1)OCO2` [TCMDC-125824] the “% Inhibition” value was -11.59%. With `O=C(Nc1cccc(-c2nn3ncccc3c2-c2ccnc(Nc3cccnc3)n2)c1)c1c(F)cccc1F` [TCMDC-135635] the “% Inhibition” value was 0.1379%. In the case of `O=C(C=Cc1ccc(Cl)c(Cl)c1)NCCCCCN1CCC(CCCNC(=O)c2sc3ccccc3c2Cl)CC1` [TCMDC-139573], the “% Inhibition” value was 86.01%. With `Cc1cccc2[nH]c(-c3cccc(-c4cccc(NC(=O)c5cncn5C)c4)c3)nc12` [TCMDC-137063] the “% Inhibition” value was 85.59%. `CC(C)c1sc(N2CCCCC2)nc1C(=O)Nc1ccc(F)cc1C(F)(F)F` [TCMDC-134299] was tested, and the “% Inhibition” value was -21.66%. For `CNC(=O)CNC(=O)COc1cccc2ccccc12` [TCMDC-131646], the “% Inhibition” value was 8.257%. With `O=c1cc(N2CCNCC2)c(Cl)nn1Cc1ccc(NS(=O)(=O)c2ccc(Oc3ccccc3)cc2)cc1` [TCMDC-141701] the “% Inhibition” value was 10.25%. For `Oc1ccc(-c2cc(-c3ccc(O)cc3)nc(-c3ccccc3)n2)cc1` [TCMDC-123851], the “% Inhibition” value was -22.65%. With `Nc1nc(N)c2c(ccc3c2ccn3Cc2cccc(F)c2)n1` [TCMDC-137810] the “% Inhibition” value was 101.3%. In the case of `CC(C)NC(=O)c1cccc(-c2ccc(OCCN3CCCC3c3cc4ccccc4[nH]3)cc2)c1` (stereo not drawn) [TCMDC-134385], the “% Inhibition” value was -6.463%. In the case of `COC(=O)c1cccc(NC(=O)NCCNc2ccnc(Nc3ccc(F)cc3)n2)c1` [TCMDC-133642], the “% Inhibition” value was 41.44%. With `CCc1nc2nc(C)cc(Nc3ccc(F)c(Cl)c3)n2n1` [TCMDC-124770] the “% Inhibition” value was 1.315%. With `Cc1cccc2[nH]c(-c3cccc(-c4cccc(NC(=O)NCc5cccc(F)c5)c4)c3)nc12` [TCMDC-133291] the “% Inhibition” value was 37.78%. `O=C(Nc1ccc(S(=O)(=O)N2CCCC2)cc1)c1cc(-c2cccnc2)nc2ccc(Cl)cc12` [TCMDC-124359] was tested, and the “% Inhibition” value was -22.21%. For `Fc1ccccc1-c1cc(Nc2ccncc2)nc(-c2cccnc2)n1` [TCMDC-125415], the “% Inhibition” value was 17.65%. For `O=C(Cc1ccccc1)NC(c1ccccc1)c1ccc2cccnc2c1O` (stereo not drawn) [TCMDC-124383], the “% Inhibition” value was 92.16%. `CCN1CCN(CCCCNc2c3ccccc3nc3ccccc23)CC1` [TCMDC-137570] was tested, and the “% Inhibition” value was 80.96%. `COc1ccc(CCNc2nc(SCc3ccccc3Cl)nc3ccccc23)cc1OC` [TCMDC-125569] was tested, and the “% Inhibition” value was 33.86%. `Cn1c(N)c(C(=O)CSc2ncc(-c3ccc(F)cc3)n2Cc2ccccc2)c(=O)n(C)c1=O` [TCMDC-125101] was tested, and the “% Inhibition” value was 12.63%. With `CCc1ccc(NC(=O)C=NNC(=N)N)cc1` [TCMDC-137521] the “% Inhibition” value was -23.47%. In the case of `N#Cc1ccc(N[C@@H](CC2CCCCC2)C(=O)N[C@@H]2CCCc3ccccc32)c2ccccc12` [TCMDC-136633], the “% Inhibition” value was 13.98%. `O=C(Nc1ccc(CN2CCN(S(=O)(=O)c3ccc(Cl)s3)CC2)cc1)c1cccs1` [TCMDC-136320] was tested, and the “% Inhibition” value was 18.17%. In the case of `NC1CCN(Cc2ccc(-c3ccc(-c4nc5ccc(F)cc5[nH]4)s3)cc2)C1` (stereo not drawn) [TCMDC-133854], the “% Inhibition” value was 66.76%. `C[C@H]1CN(Cc2cccc(-c3cc(CNC(=O)c4cccc(CN5CCN(C/C=C/c6ccccc6)CC5)c4)ccc3F)c2)CCN1` [TCMDC-136208] was tested, and the “% Inhibition” value was 114.8%. With `Cc1nc2ccc([N+](=O)[O-])cc2c(=O)n1OCc1ccccc1` [TCMDC-131598] the “% Inhibition” value was 18.76%. For `O=C(Nc1ccccc1)Nc1cccc(-c2cc(CNCCc3ccccc3)sc2-c2ccncc2)c1` [TCMDC-135632], the “% Inhibition” value was -27.66%. `COc1cc2ccccc2cc1OCCCN1CCN(CC(c2ccc(F)cc2)N2CCN(C(C)C)CC2)CC1` (stereo not drawn) [TCMDC-135496] was tested, and the “% Inhibition” value was 103.4%. In the case of `CCCNCc1ccc(-c2ccc(CN(CCOC)C(=O)c3ccco3)cc2)nc1` [TCMDC-141535], the “% Inhibition” value was 89.84%. With `CC1(C)N=C(N)N=C(N)N1OCc1cc2ccccc2cc1CON1C(N)=NC(N)=NC1(C)C` [TCMDC-131627] the “% Inhibition” value was 15.22%. With `COc1cc(C=CC(=O)N2CCC(CN3CCC(c4c[nH]c5ccccc45)CC3)CC2)cc(OC)c1` [TCMDC-139945] the “% Inhibition” value was -6.368%. In the case of `O=C(/C=C/c1ccc(Cl)cc1Cl)NC1CCC(CN2CCC(c3c[nH]c4ccccc34)CC2)CC1` (centres unmarked) [TCMDC-139704], the “% Inhibition” value was -6.512%. `Oc1ccc(CN2CCN(CCOC(c3ccccc3)c3ccccc3)CC2)cc1Cl` [TCMDC-135690] was tested, and the “% Inhibition” value was -0.9629%. `CC(=O)Nc1ccc([N+](=O)[O-])c2c(Br)cccc12` [TCMDC-125386] was tested, and the “% Inhibition” value was -53.09%. With `CC1(C)N=C(N)N=C(N)N1OCCCCOc1ccc(Cl)cc1C1CCCCC1` [TCMDC-131659] the “% Inhibition” value was 106.8%. In the case of `CCOC(=O)c1[nH]c(-c2ccccc2)nc1-n1nc(C)cc1C` [TCMDC-131622], the “% Inhibition” value was -5.185%. In the case of `COc1ccc(CNC(=O)c2cnc3c(O)cccc3c2Nc2cccc(NC(=O)c3ccc(Cl)c([N+](=O)[O-])c3)c2)cc1.O=C(O)C(F)(F)F` [TCMDC-139609], the “% Inhibition” value was 35.62%. `Cc1cc(-c2ccc3c(c2)CCN(CCC2CCC(NC(=O)/C=C/c4cccc(F)c4)CC2)CC3)on1` (centres unmarked) [TCMDC-139973] was tested, and the “% Inhibition” value was -71.57%. For `CS(=O)(=O)Cc1ccc(Nc2nccc(-c3c(-c4cccc(NC(=O)c5c(F)cccc5F)c4)nn4ncccc34)n2)cc1` [TCMDC-135681], the “% Inhibition” value was 52.9%. For `CN(C)Cc1cccc(-c2ccc(NC(=O)c3ccc4c(=O)n(C5CCCCC5)cnc4c3)cc2)c1` [TCMDC-132367], the “% Inhibition” value was -36.18%. For `Cc1cc(C)cc(OCC(O)CN(Cc2cc(Cl)cc(Cl)c2)C(=O)Nc2ccc(Cl)cc2)c1` (centres unmarked) [TCMDC-141475], the “% Inhibition” value was 25.73%. For `CCOCCCn1c(=N)c(C(=O)NCc2ccc(F)cc2)cc2c(=O)n3cccc(C)c3nc21` [TCMDC-125407], the “% Inhibition” value was 36.21%. For `COc1cc(F)c2nccc([C@@H](O)CN3CCC(NCc4ccc5c(n4)NC(=O)CS5)C(F)C3)c2c1` (some centres unmarked) [TCMDC-141805], the “% Inhibition” value was -13.4%. For `O=C(NCCN1CCCC1)c1ccc(-c2cccc(-c3nc4ccc(F)cc4[nH]3)c2)cc1` [TCMDC-132321], the “% Inhibition” value was -17.02%. In the case of `COc1cccc(O)c1CN1CCC2(CCCN(Cc3ccc(F)cc3)C2)C1` (stereo not drawn) [TCMDC-124635], the “% Inhibition” value was -20.8%. `Cc1cccc2nc(-c3ccc(-c4ccc(NC(=O)NCc5cccc(F)c5)cc4)s3)[nH]c12` [TCMDC-133286] was tested, and the “% Inhibition” value was 5.156%. `O=C(Nc1ccc(N2CCCCC2)c(Cl)c1)c1ccco1` [TCMDC-124392] was tested, and the “% Inhibition” value was 30.55%. `COc1ccc2nccc([C@@H](O)CN3CCC(NC(=O)/C=C/c4cc(F)cc(Br)c4)CC3)c2c1` [TCMDC-141031] was tested, and the “% Inhibition” value was -7.765%. In the case of `CCOc1ccc2nc(C)cc(NN=Cc3ccc(Cl)cc3)c2c1` [TCMDC-142091], the “% Inhibition” value was 100.1%. `COc1ccc(CCN(C)CCCOc2ccc(NC(=O)COc3cccc4sc5ccccc5c(=O)c34)cc2)cc1OC` [TCMDC-132117] was tested, and the “% Inhibition” value was 17.11%. In the case of `COc1cccc(C(=O)Nc2nonc2-c2ccc(OC)c(OC)c2)c1` [TCMDC-125403], the “% Inhibition” value was 43.85%. In the case of `O=C(c1ccco1)N1CCN(c2nc(-c3ccc(Cl)cc3)nc3ccccc23)CC1` [TCMDC-124753], the “% Inhibition” value was 14.1%. With `Cc1ccc2c(Cl)c(C(=O)N3CCCc4ccccc43)sc2c1` [TCMDC-125658] the “% Inhibition” value was 1.703%. In the case of `COc1cccc(C(=O)Nc2ccc(S(=O)(=O)c3cc4c(cc3OC)CCN(C)CC4)cc2)c1` [TCMDC-133790], the “% Inhibition” value was 79.19%. With `O=C(C=Cc1ccc(Cl)c(Cl)c1)NCCCCCN1CCC(CCNC(=O)c2sc3ccccc3c2Cl)CC1` [TCMDC-139567] the “% Inhibition” value was 38.26%. In the case of `CC(C)CCNc1nc(NCCCc2ccccc2)c2cc(O)ccc2n1` [TCMDC-138381], the “% Inhibition” value was 95.75%. `O=C(Nc1cccc(C2=NCCCN2)c1)Nc1cccc(C2=NCCCN2)c1` [TCMDC-137203] was tested, and the “% Inhibition” value was -4.824%. `COc1ccc(-c2cccc(CNC3CCN(CC4Cn5c(=O)ccc6ccc(F)c4c65)CC3)c2)cc1` (centres unmarked) [TCMDC-134414] was tested, and the “% Inhibition” value was -11.45%. In the case of `CC(=O)Nc1ccc(OCCN(Cc2ccccc2OC(F)(F)F)c2ccc(C(F)(F)F)c(C#N)c2)c(Cl)c1` [TCMDC-132792], the “% Inhibition” value was 45.86%. In the case of `Nc1nc(N)c2c(Cc3ccccc3)cccc2n1` [TCMDC-137764], the “% Inhibition” value was -5.935%. With `O=C(Nc1cccc(F)c1)N(Cc1ccc(-c2cccc(CN3CCNCC3)c2)cc1)C1CCN(Cc2ccccc2)CC1` [TCMDC-139638] the “% Inhibition” value was 105.9%. For `NC(=O)c1cccc(C(=O)Nc2ccc(-c3cccc(-c4nc5ccc(F)cc5[nH]4)c3)cc2)c1` [TCMDC-132196], the “% Inhibition” value was -0.7681%. For `O=C(c1cccc(Br)c1)N1CCN(c2ccc([N+](=O)[O-])c(NC3CC3)c2)CC1` [TCMDC-123536], the “% Inhibition” value was 60.19%. With `O=C(Cc1cccc(Cl)c1)Nc1cccc(-c2c[nH]c3nc(Nc4cccc(OCc5ccccc5)c4)ncc23)c1` [TCMDC-134680] the “% Inhibition” value was -43.48%. For `CC(=O)Nc1ccc(C(=O)Nc2cccc(-c3cccc(-c4nc5ccccc5[nH]4)c3)c2)cn1` [TCMDC-136820], the “% Inhibition” value was 6.09%. With `Cc1ccccc1OCC(O)CNC1CCC(NCC(O)COc2ccccc2C)CC1` (centres unmarked) [TCMDC-125142] the “% Inhibition” value was 150%.
